Common to all, as to experiment: PBM; 200 nM protein, PBS
What all share (settings): dsDNA, one strand shown

The target of assay [1] is HOXB4 (Homo sapiens, UniProt P17483 148-234).
Assay [2] concerns the target HOXB6 (Homo sapiens, UniProt P17509 132-218, K202E).
In assay [3] the target is HOXB4 (Homo sapiens, UniProt P17483 148-234, V174I).
The target of assay [4] is T1, VENTX (Homo sapiens, UniProt O95231 78-163, R121Q).
T1 sequence: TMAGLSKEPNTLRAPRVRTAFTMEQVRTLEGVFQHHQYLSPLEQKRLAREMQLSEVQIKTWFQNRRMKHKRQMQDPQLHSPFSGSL

The target in assay [5] is HOXA4 (Homo sapiens, UniProt Q00056 201-287, W262R).
HOXA4 (Homo sapiens, UniProt Q00056 201-287, W262R), sequence (Q00056 201-287 W262R): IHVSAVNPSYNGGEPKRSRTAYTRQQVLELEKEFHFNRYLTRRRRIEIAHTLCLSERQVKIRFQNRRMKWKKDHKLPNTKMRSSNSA
Assay [6] deals with HOXA7 (Homo sapiens, UniProt P31268 116-202).
HOXA7 (Homo sapiens, UniProt P31268 116-202), sequence (P31268 116-202): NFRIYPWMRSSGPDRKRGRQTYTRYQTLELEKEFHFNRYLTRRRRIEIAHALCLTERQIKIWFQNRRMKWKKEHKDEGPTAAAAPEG
Assay [7] has as its target HOXA4 (Homo sapiens, UniProt Q00056 201-287, R217L).
The target in assay [8] is HOXA4 (Homo sapiens, UniProt Q00056 201-287).
HOXA4 (Homo sapiens, UniProt Q00056 201-287), sequence (Q00056 201-287): as the sequence (Q00056 201-287 W262R) above, with R62W counted along it
The target of assay [9] is VAX1 (Homo sapiens, UniProt Q5SQQ9 86-172).
VAX1 (Homo sapiens, UniProt Q5SQQ9 86-172), sequence (Q5SQQ9 86-172): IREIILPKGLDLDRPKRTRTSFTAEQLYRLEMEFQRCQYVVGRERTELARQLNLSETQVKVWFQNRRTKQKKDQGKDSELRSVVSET
Assay [10] has as its target VAX1 (Homo sapiens, UniProt Q5SQQ9 86-172, T142I).
Assay [11] addresses HOXA7 (Homo sapiens, UniProt P31268 116-202, W177C).
In assay [12] the target is HOXA4 (Homo sapiens, UniProt Q00056 201-287, W262F).
HOXA4 (Homo sapiens, UniProt Q00056 201-287, W262F), sequence (Q00056 201-287 W262F): as the sequence (Q00056 201-287 W262R) above, with R62F counted along it
For assay [13], the target named is VAX1 (Homo sapiens, UniProt Q5SQQ9 86-172, K157R).
VAX1 (Homo sapiens, UniProt Q5SQQ9 86-172, K157R), sequence (Q5SQQ9 86-172 K157R): as the sequence (Q5SQQ9 86-172) above, with K72R counted along it
Assay [14] deals with HOXB6 (Homo sapiens, UniProt P17509 132-218).
HOXB6 (Homo sapiens, UniProt P17509 132-218), sequence (P17509 132-218): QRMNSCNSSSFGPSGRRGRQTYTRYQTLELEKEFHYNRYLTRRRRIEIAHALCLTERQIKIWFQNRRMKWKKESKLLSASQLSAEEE
Assay [15] deals with T2, VENTX (Homo sapiens, UniProt O95231 78-163).
T2 sequence: T1 sequence with Q44R

Assay [16] addresses T3, VENTX (Homo sapiens, UniProt O95231 78-163, Y115F).
T3 sequence: T1 sequence with Y38F, Q44R

Assay [17] concerns the target HOXA2 (Homo sapiens, UniProt O43364 129-215, R185T).
For assay [18], the target named is HOXA2 (Homo sapiens, UniProt O43364 129-215, R185K).
HOXA2 (Homo sapiens, UniProt O43364 129-215, R185K), sequence (O43364 129-215 R185K): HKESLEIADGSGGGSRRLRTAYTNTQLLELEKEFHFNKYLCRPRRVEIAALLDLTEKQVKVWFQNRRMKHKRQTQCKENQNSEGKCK
Assay [19] deals with HOXA2 (Homo sapiens, UniProt O43364 129-215, Y150S).
HOXA2 (Homo sapiens, UniProt O43364 129-215, Y150S), sequence (O43364 129-215 Y150S): as the sequence (O43364 129-215 R185K) above, with Y22S, K57R counted along it
Assay [20] deals with HOXA2 (Homo sapiens, UniProt O43364 129-215).
HOXA2 (Homo sapiens, UniProt O43364 129-215), sequence (O43364 129-215): as the sequence (O43364 129-215 R185K) above, with K57R counted along it

Residue numbers refer to the chain shown, from its start.

HOXA7 (Homo sapiens, UniProt P31268 116-202, W177C), sequence (P31268 116-202 W177C): as the sequence (P31268 116-202) above, with W62C counted along it
HOXB6 (Homo sapiens, UniProt P17509 132-218, K202E), sequence (P17509 132-218 K202E): as the sequence (P17509 132-218) above, with K71E counted along it
HOXA4 (Homo sapiens, UniProt Q00056 201-287, R217L), sequence (Q00056 201-287 R217L): as the sequence (Q00056 201-287 W262R) above, with R17L, R62W counted along it
HOXB4 (Homo sapiens, UniProt P17483 148-234), sequence (P17483 148-234): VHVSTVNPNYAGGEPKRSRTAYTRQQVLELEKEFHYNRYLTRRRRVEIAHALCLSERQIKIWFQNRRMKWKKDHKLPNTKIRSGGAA
VAX1 (Homo sapiens, UniProt Q5SQQ9 86-172, T142I), sequence (Q5SQQ9 86-172 T142I): as the sequence (Q5SQQ9 86-172) above, with T57I counted along it
HOXB4 (Homo sapiens, UniProt P17483 148-234, V174I), sequence (P17483 148-234 V174I): as the sequence (P17483 148-234) above, with V27I counted along it
HOXA2 (Homo sapiens, UniProt O43364 129-215, R185T), sequence (O43364 129-215 R185T): as the sequence (O43364 129-215 R185K) above, with K57T counted along it

Regarding ATTATTAA, the binding signal with HOXB4 [1] is 12.9 upbm affinity estimate (log intensity, higher = more binding, comparable within an allelic series); with HOXB6 [2], 10.1 upbm affinity estimate (log intensity, higher = more binding, comparable within an allelic series); with HOXB4 [3], 13.6 upbm affinity estimate (log intensity, higher = more binding, comparable within an allelic series).

As for TCCATTAA, the binding signal with HOXB4 [1] is 13 upbm affinity estimate (log intensity, higher = more binding, comparable within an allelic series); in the assay with VENTX [4] it was 11.7 upbm affinity estimate (log intensity, higher = more binding, comparable within an allelic series); in the assay with HOXA4 [5] it was 10.5 upbm affinity estimate (log intensity, higher = more binding, comparable within an allelic series); with HOXA7 [6], 11.2 upbm affinity estimate (log intensity, higher = more binding, comparable within an allelic series); in the assay with HOXB6 [2] it was 9.96 upbm affinity estimate (log intensity, higher = more binding, comparable within an allelic series); in the assay with HOXA4 [7] it was 11.9 upbm affinity estimate (log intensity, higher = more binding, comparable within an allelic series). In addition, the binding signal was 13.6 upbm affinity estimate (log intensity, higher = more binding, comparable within an allelic series) with HOXB4 [3]; 13.7 upbm affinity estimate (log intensity, higher = more binding, comparable within an allelic series) with HOXA4 [8]; 12.8 upbm affinity estimate (log intensity, higher = more binding, comparable within an allelic series) with VAX1 [9]; 12.2 upbm affinity estimate (log intensity, higher = more binding, comparable within an allelic series) with VAX1 [10]; 8.72 upbm affinity estimate (log intensity, higher = more binding, comparable within an allelic series) with HOXA7 [11]; 11.4 upbm affinity estimate (log intensity, higher = more binding, comparable within an allelic series) with HOXA4 [12]. The binding signal with VAX1 [13] is 12.2 upbm affinity estimate (log intensity, higher = more binding, comparable within an allelic series); with HOXB6 [14] it was 11.7 upbm affinity estimate (log intensity, higher = more binding, comparable within an allelic series).

For the sequence CTAATGAC, the binding signal in the assay with HOXB4 [1] was 13.2 upbm affinity estimate (log intensity, higher = more binding, comparable within an allelic series); with VENTX [4] it was 11.9 upbm affinity estimate (log intensity, higher = more binding, comparable within an allelic series); with HOXA4 [5] it was 10.6 upbm affinity estimate (log intensity, higher = more binding, comparable within an allelic series); with VENTX [15], 12.5 upbm affinity estimate (log intensity, higher = more binding, comparable within an allelic series); with VENTX [16], 11.9 upbm affinity estimate (log intensity, higher = more binding, comparable within an allelic series); in the assay with HOXA2 [17], 13.1 upbm affinity estimate (log intensity, higher = more binding, comparable within an allelic series). The binding signal in the assay with HOXA4 [7] was 12.1 upbm affinity estimate (log intensity, higher = more binding, comparable within an allelic series); with HOXB4 [3] it was 13.9 upbm affinity estimate (log intensity, higher = more binding, comparable within an allelic series); in the assay with HOXA2 [18], 13.7 upbm affinity estimate (log intensity, higher = more binding, comparable within an allelic series); with HOXA4 [8] it was 13.9 upbm affinity estimate (log intensity, higher = more binding, comparable within an allelic series); in the assay with VAX1 [9], 13.3 upbm affinity estimate (log intensity, higher = more binding, comparable within an allelic series); with VAX1 [10], 13.2 upbm affinity estimate (log intensity, higher = more binding, comparable within an allelic series). In addition, the binding signal in the assay with HOXA2 [19] is 10.9 upbm affinity estimate (log intensity, higher = more binding, comparable within an allelic series); in the assay with HOXA4 [12], 12 upbm affinity estimate (log intensity, higher = more binding, comparable within an allelic series); with HOXA2 [20] it was 12.9 upbm affinity estimate (log intensity, higher = more binding, comparable within an allelic series); in the assay with VAX1 [13], 13.2 upbm affinity estimate (log intensity, higher = more binding, comparable within an allelic series).

With CGCAGACC, the binding signal in the assay with HOXB4 [1] is 7.32 upbm affinity estimate (log intensity, higher = more binding, comparable within an allelic series); with VENTX [4], 8.16 upbm affinity estimate (log intensity, higher = more binding, comparable within an allelic series); with VENTX [15], 7.99 upbm affinity estimate (log intensity, higher = more binding, comparable within an allelic series); with VENTX [16] it was 8.12 upbm affinity estimate (log intensity, higher = more binding, comparable within an allelic series); in the assay with HOXB4 [3], 7.36 upbm affinity estimate (log intensity, higher = more binding, comparable within an allelic series).

In the case of GTTAATGA, the binding signal in the assay with HOXB4 [1] is 13.3 upbm affinity estimate (log intensity, higher = more binding, comparable within an allelic series); with VENTX [4], 11.9 upbm affinity estimate (log intensity, higher = more binding, comparable within an allelic series); with HOXA4 [5], 10.7 upbm affinity estimate (log intensity, higher = more binding, comparable within an allelic series); with VENTX [15], 12.6 upbm affinity estimate (log intensity, higher = more binding, comparable within an allelic series); in the assay with HOXA7 [6], 11.3 upbm affinity estimate (log intensity, higher = more binding, comparable within an allelic series); in the assay with VENTX [16] it was 11.9 upbm affinity estimate (log intensity, higher = more binding, comparable within an allelic series). For the same sequence, the binding signal with HOXB6 [2] was 9.94 upbm affinity estimate (log intensity, higher = more binding, comparable within an allelic series); with HOXA2 [17], 13.1 upbm affinity estimate (log intensity, higher = more binding, comparable within an allelic series); with HOXA4 [7], 12.7 upbm affinity estimate (log intensity, higher = more binding, comparable within an allelic series); with HOXB4 [3] it was 14 upbm affinity estimate (log intensity, higher = more binding, comparable within an allelic series); with HOXA2 [18] it was 13.5 upbm affinity estimate (log intensity, higher = more binding, comparable within an allelic series); with HOXA4 [8], 14.1 upbm affinity estimate (log intensity, higher = more binding, comparable within an allelic series). In addition, the binding signal with VAX1 [9] is 13.5 upbm affinity estimate (log intensity, higher = more binding, comparable within an allelic series); with VAX1 [10] it was 13.4 upbm affinity estimate (log intensity, higher = more binding, comparable within an allelic series); with HOXA2 [19] it was 10.9 upbm affinity estimate (log intensity, higher = more binding, comparable within an allelic series); with HOXA7 [11], 8.79 upbm affinity estimate (log intensity, higher = more binding, comparable within an allelic series); with HOXA4 [12], 12.3 upbm affinity estimate (log intensity, higher = more binding, comparable within an allelic series); with HOXA2 [20], 12.8 upbm affinity estimate (log intensity, higher = more binding, comparable within an allelic series). Moreover, the binding signal in the assay with VAX1 [13] is 13.3 upbm affinity estimate (log intensity, higher = more binding, comparable within an allelic series); with HOXB6 [14], 11.8 upbm affinity estimate (log intensity, higher = more binding, comparable within an allelic series).

With TATTAATA, the binding signal was 12.7 upbm affinity estimate (log intensity, higher = more binding, comparable within an allelic series) in the assay with HOXB4 [1]; 11.2 upbm affinity estimate (log intensity, higher = more binding, comparable within an allelic series) with HOXA7 [6]; 10 upbm affinity estimate (log intensity, higher = more binding, comparable within an allelic series) with HOXB6 [2]; 13.3 upbm affinity estimate (log intensity, higher = more binding, comparable within an allelic series) in the assay with HOXB4 [3]; 9.08 upbm affinity estimate (log intensity, higher = more binding, comparable within an allelic series) with HOXA7 [11]; 11.7 upbm affinity estimate (log intensity, higher = more binding, comparable within an allelic series) with HOXB6 [14].

In the case of CCCATTAA, the binding signal is 13 upbm affinity estimate (log intensity, higher = more binding, comparable within an allelic series) with HOXB4 [1]; 12.1 upbm affinity estimate (log intensity, higher = more binding, comparable within an allelic series) with VENTX [4]; 10.4 upbm affinity estimate (log intensity, higher = more binding, comparable within an allelic series) in the assay with HOXA4 [5]; 13.1 upbm affinity estimate (log intensity, higher = more binding, comparable within an allelic series) with VENTX [15]; 11.8 upbm affinity estimate (log intensity, higher = more binding, comparable within an allelic series) with HOXA7 [6]; 12 upbm affinity estimate (log intensity, higher = more binding, comparable within an allelic series) in the assay with VENTX [16]. The binding signal with HOXB6 [2] was 9.99 upbm affinity estimate (log intensity, higher = more binding, comparable within an allelic series); in the assay with HOXA2 [17], 12.5 upbm affinity estimate (log intensity, higher = more binding, comparable within an allelic series); in the assay with HOXA4 [7], 11.9 upbm affinity estimate (log intensity, higher = more binding, comparable within an allelic series); with HOXB4 [3], 13.5 upbm affinity estimate (log intensity, higher = more binding, comparable within an allelic series); with HOXA2 [18], 13.1 upbm affinity estimate (log intensity, higher = more binding, comparable within an allelic series); in the assay with HOXA4 [8], 13.7 upbm affinity estimate (log intensity, higher = more binding, comparable within an allelic series). In addition, the binding signal in the assay with VAX1 [9] is 12.9 upbm affinity estimate (log intensity, higher = more binding, comparable within an allelic series); with VAX1 [10] it was 12.5 upbm affinity estimate (log intensity, higher = more binding, comparable within an allelic series); with HOXA2 [19], 10.7 upbm affinity estimate (log intensity, higher = more binding, comparable within an allelic series); with HOXA7 [11], 8.83 upbm affinity estimate (log intensity, higher = more binding, comparable within an allelic series); with HOXA4 [12] it was 11.1 upbm affinity estimate (log intensity, higher = more binding, comparable within an allelic series); in the assay with HOXA2 [20], 12.1 upbm affinity estimate (log intensity, higher = more binding, comparable within an allelic series). Also, the binding signal was 12.6 upbm affinity estimate (log intensity, higher = more binding, comparable within an allelic series) with VAX1 [13] and 12.3 upbm affinity estimate (log intensity, higher = more binding, comparable within an allelic series) with HOXB6 [14].

In the case of GATAATGA, the binding signal with HOXB4 [1] was 13.1 upbm affinity estimate (log intensity, higher = more binding, comparable within an allelic series); with HOXA4 [5], 10.7 upbm affinity estimate (log intensity, higher = more binding, comparable within an allelic series); with HOXA2 [17], 12.6 upbm affinity estimate (log intensity, higher = more binding, comparable within an allelic series); with HOXA4 [7], 12.3 upbm affinity estimate (log intensity, higher = more binding, comparable within an allelic series); with HOXB4 [3], 13.7 upbm affinity estimate (log intensity, higher = more binding, comparable within an allelic series); with HOXA2 [18] it was 13.3 upbm affinity estimate (log intensity, higher = more binding, comparable within an allelic series). Moreover, the binding signal in the assay with HOXA4 [8] was 13.9 upbm affinity estimate (log intensity, higher = more binding, comparable within an allelic series); with VAX1 [9], 12.9 upbm affinity estimate (log intensity, higher = more binding, comparable within an allelic series); with VAX1 [10], 12.7 upbm affinity estimate (log intensity, higher = more binding, comparable within an allelic series); with HOXA2 [19] it was 10.9 upbm affinity estimate (log intensity, higher = more binding, comparable within an allelic series); with HOXA4 [12], 11.6 upbm affinity estimate (log intensity, higher = more binding, comparable within an allelic series); with HOXA2 [20] it was 12.3 upbm affinity estimate (log intensity, higher = more binding, comparable within an allelic series). In the assay with VAX1 [13], the binding signal is 12.5 upbm affinity estimate (log intensity, higher = more binding, comparable within an allelic series).

In the case of TATAATGA, the binding signal in the assay with HOXB4 [1] was 13 upbm affinity estimate (log intensity, higher = more binding, comparable within an allelic series); with HOXA4 [5] it was 10.5 upbm affinity estimate (log intensity, higher = more binding, comparable within an allelic series); in the assay with HOXA2 [17], 12 upbm affinity estimate (log intensity, higher = more binding, comparable within an allelic series); with HOXA4 [7] it was 11.9 upbm affinity estimate (log intensity, higher = more binding, comparable within an allelic series); with HOXB4 [3] it was 13.5 upbm affinity estimate (log intensity, higher = more binding, comparable within an allelic series); in the assay with HOXA2 [18], 12.8 upbm affinity estimate (log intensity, higher = more binding, comparable within an allelic series). Moreover, the binding signal with HOXA4 [8] was 13.6 upbm affinity estimate (log intensity, higher = more binding, comparable within an allelic series); in the assay with HOXA2 [19], 10.9 upbm affinity estimate (log intensity, higher = more binding, comparable within an allelic series); with HOXA4 [12] it was 11.2 upbm affinity estimate (log intensity, higher = more binding, comparable within an allelic series); with HOXA2 [20] it was 12.1 upbm affinity estimate (log intensity, higher = more binding, comparable within an allelic series).

These data come from article PMC11006913.
